PubChem BioAssay AID1851 (National Center for Advancing Translational Sciences (NCATS), 2009)
Screen size: about 16,000 compounds; about 2,600 (16%) were called active. Not shown: some 20% with an inconclusive outcome. Only a sample is shown. Unmarked numbers belong to inactive results. Calls follow the shape of the dose curve; as a rule, active = well fitted curve in the direction sought with a large enough effect; inconclusive = small, poorly fitted or top-dose-only effect, or effect the other way; inactive = no such curve, though single readings can be large or run the other way. Numbered stars: 1 amine (or outer) side, 2 acyl side, 3 side chain; on linkers, the order of the positions; unused ones are H or OH. Bridge positions count the residues as written; N and C are the ends. Square brackets hold non-standard residues; d marks the D form. Peptide text beside a SMILES is read from it. I, II: the chains in the order shown. Actinocin(9to1) = Cc1c2oc3c(C)ccc(C(=O)[*:1])c3nc-2c(C(=O)[*:2])c(N)c1=O; aThr = C[C@H](O)[C@H](N)C(=O)O; NMeV = CN[C@H](C(=O)O)C(C)C; Sar = CNCC(=O)O

molecular target: Cytochrome P450 2D6 (Homo sapiens) (UniProt P10635); assay: Cytochrome panel assay with activity outcomes; details: recombinant CYP, pro-luciferin dealkylation, luminescence, p450-cyp2d6; series mostly up to 57.1 µM
% is scaled to controls: 0 for no effect and ±100 for the full control effect.

Sequence of Cytochrome P450 2D6 (Homo sapiens) (P10635 whole entry, looked up): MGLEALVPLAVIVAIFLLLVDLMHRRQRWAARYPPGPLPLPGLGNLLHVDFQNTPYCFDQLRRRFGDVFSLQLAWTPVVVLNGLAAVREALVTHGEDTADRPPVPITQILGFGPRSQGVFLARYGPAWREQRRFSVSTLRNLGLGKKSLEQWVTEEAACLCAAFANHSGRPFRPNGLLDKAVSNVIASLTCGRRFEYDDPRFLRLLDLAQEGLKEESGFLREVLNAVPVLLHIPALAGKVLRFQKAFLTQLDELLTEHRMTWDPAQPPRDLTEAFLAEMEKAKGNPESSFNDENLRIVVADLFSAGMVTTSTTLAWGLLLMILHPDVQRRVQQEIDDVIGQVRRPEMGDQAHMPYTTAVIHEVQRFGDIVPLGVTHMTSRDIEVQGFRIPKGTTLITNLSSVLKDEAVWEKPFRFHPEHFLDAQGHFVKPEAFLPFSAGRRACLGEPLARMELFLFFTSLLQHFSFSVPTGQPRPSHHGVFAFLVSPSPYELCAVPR

Structure (SMILES)	activity, negative = inhibition	AC50
Cc1n[nH]c(=O)[nH]c1=O	–	inactive
N#Cc1ccc(CN2CCCC3(CCN(C(=O)c4ccncc4)CC3)C2)cc1	–	inactive
CC(C)(C)c1ccc(C(=O)Nc2ccc(NC(=O)c3ccco3)cc2)cc1	–	inactive
c1ccc(-c2nc(NCCCn3ccnc3)c3oc4ccccc4c3n2)cc1	–	2 µM (active)
C/C(O)=C\c1nc2ccccc2oc1=O	–	inactive
Cc1ccc(/C(N)=N/OC(=O)Cc2cccs2)cc1	–	inactive
Cn1c(C(=O)O)c(CC(=O)NCC2COc3ccccc3O2)c2ccccc21 (stereo not given)	–	inactive
O=C(O)c1ccc(C(=O)c2ccccc2)c(C(=O)O)c1	14.9% [at 11.4 µM]	–
CC(=O)NCc1c(Cl)cccc1-n1cccc1	–	inactive
CCOC(=O)C1=C(c2ccccc2)N=c2s/c(=C\c3cccc(O)c3)c(=O)n2C1c1cccs1 (stereo not given)	–	3.16 µM (active)
O=C(C1=C(O)C(=O)N(Cc2ccco2)C1c1ccccc1)c1cccs1 (stereo not given)	–	inactive
CCCCN(C)CCCNC(=O)CS(=O)Cc1nc(-c2ccc(OC)c(OC)c2)oc1C (stereo not given)	–	11.2 µM (active)
COCCn1c(=O)c(-c2ccc(Cl)cc2)nc2cncnc21	–	inactive
Cc1cc(C)c(C)c(S(=O)(=O)ON2C(=O)c3ccccc3C2=O)c1C	–	inactive
COc1ccccc1Nc1nc(-c2sc(NC(=O)c3ccccc3)nc2C)cs1	–	inactive
Cc1noc(NS(=O)(=O)c2ccc(N/C=C\C(=O)c3ccc4c(c3)OCO4)cc2)c1C	–	inactive
CCOC(=O)c1c(NC(=O)c2c(C)noc2C)sc2c1CCCCC2	–	inactive
Clc1ccc2c(N3CCC(CCC4CCN(c5ncnc6cc(Cl)ccc56)CC4)CC3)ncnc2c1	–	0.794 µM (active)
CCCOc1ccc(/C=C/C(=O)Nc2ccc([N+](=O)[O-])cc2C)cc1OC	–	inactive
O=C(O)[C@@H]1[C@@H](C(=O)NCc2cccnc2)[C@@H]2C=C[C@@H]1O2	20.9% [at 11.4 µM]	–
COc1cc(NS(C)(=O)=O)ccc1Nc1c2ccccc2nc2ccccc12	–	inactive
COc1cccc([C@@H]2Oc3ccc(Br)cc3C(=O)[C@H]2O)c1	–	3.16 µM (active)
Cc1c2oc3c(C)ccc(C(=O)N[C@@H]4C(=O)N[C@@H](C(C)C)C(=O)N5CCC[C@@H]5C(=O)N(C)CC(=O)N(C)[C@@H](C(C)C)C(=O)O[C@H]4C)c3nc-2c(C(=O)N[C@@H]2C(=O)N[C@@H](C(C)C)C(=O)N3CCC[C@@H]3C(=O)N(C)CC(=O)N(C)[C@@H](C(C)C)C(=O)O[C@H]2C)c(N)c1=O (I: [aThr]V[dP][Sar][NMeV] / II: [aThr]V[dP][Sar][NMeV]; ester I:1-I:C, II:1-II:C; linker I:N-II:N via Actinocin(9to1))	–	inactive

Structure (SMILES)	activity, negative = inhibition	AC50
CSc1nc(C2CC2)cc(-c2cccs2)c1C#N	–	inactive
CC(=O)Nc1ccc(NC(=O)C2CCN(S(=O)(=O)c3cccc4nonc34)CC2)cc1	–	inactive
Cc1nnc(SCC2=C(C(=O)O)N3C(=O)[C@@H](NC(=O)Cn4cnnn4)[C@@H]3SC2)s1	–	inactive
Cc1cc(C)c(S(=O)(=O)N2CCN(c3ccc([N+](=O)[O-])c(NCc4ccco4)c3)CC2)c(C)c1	–	inactive
COC(=O)CCSc1cc([N+](=O)[O-])cc2c1c(C1OCCS1)nn2-c1ccccc1 (stereo not given)	–	12.6 µM (active)
COc1ccc(NC(=O)c2ccc(C)cc2Cl)c([N+](=O)[O-])c1	–	0.891 µM (active)
COc1ccccc1OCC(=O)NNC(=O)c1cnccn1	–	inactive
NS(=O)(=O)c1ccc(N=Nc2nc3[nH]c(=O)[nH]c(=O)c3[nH]2)cc1	15.1% [at 11.4 µM]	–
CC(C)(S)[C@H](N)C(=O)O	14.1% [at 11.4 µM]	–
CCCNC1CCS(=O)(=O)C1 (stereo not given)	–	inactive
Cc1ccc(NC(=O)c2ccccc2C(=O)O)cc1C	-8.28% [at 11.4 µM]	–
C=C(C)C1Cc2nc(N)nc(C)c2C1 (stereo not given)	–	inactive
Fc1ccc(C(OCCCc2cnc[nH]2)c2ccc(F)cc2)cc1	–	0.631 µM (active)
c1ccc([C@H](CCN2CCCC2)c2ccccn2)cc1	12% [at 11.4 µM]	–
O=C(CCN1C(=O)c2cccc3cccc(c23)C1=O)N1CCN(Cc2ccc3c(c2)OCO3)CC1	–	14.1 µM (active)
CCOC(=O)c1[nH]c(C)c(/C(O)=C2\C(=O)C(=O)N(CCN3CCOCC3)C2c2cccs2)c1C (stereo not given)	–	inactive
COc1ncc2nc(-c3cccs3)c(=O)n(CCc3ccccc3)c2n1	–	inactive
Cc1ccc2c(c1)[C@@H]1CN(C)CC[C@@H]1N2S(=O)(=O)c1ccc(F)cc1	–	14.1 µM (active)
CCCCNC(=O)NC1C(NC(=O)NCCCC)N(C)C(=O)N1C (stereo not given)	–	inactive
Cc1ccccc1OCC(O)Cn1c2ccccc2c2ccccc21 (stereo not given)	–	0.891 µM (active)
Cn1cc(-c2nc3cnc(N4CCNCC4)nc3n(-c3ccccc3)c2=O)c2ccccc21	–	inactive
O=C(CSc1nc2ccccc2c(=O)n1CCCC(=O)N1CCCC1)NCc1ccco1	–	inactive
C/C(CCN1CCc2nc(-c3ccccc3)c(-c3ccccc3)cc2C1)=N\OC[C@@H](O)COCc1ccco1	7.77% [at 11.4 µM]	–

Structure (SMILES)	activity, negative = inhibition	AC50
COCCNc1nc(-c2cccc(NS(C)(=O)=O)c2)nc2ccccc12	–	inactive
C[C@@]12CC(=O)[C@@H]3[C@@H](CCC4=CC(=O)CC[C@]43C)[C@@H]1CC=C2CC(=O)O	17.8% [at 11.4 µM]	–
O=S1(=O)OC(c2ccc(O)cc2)(c2ccc(O)cc2)c2ccccc21	12.2% [at 11.4 µM]	–
O=C(O)[C@@H]1CCCNC1	5.9% [at 25.6 µM]	–
C/C(CC(=O)NCc1ccco1)=N\NC(=O)Cc1ccc(Cl)cc1	–	inactive
O=C(O)CCc1nc(-c2ccccc2-n2cccc2)no1	-11.8% [at 11.4 µM]	–
Cc1cc(C)cc(-n2nnnc2-c2cn(C)nc2C(F)(F)F)c1	–	inactive
CC(C)=CCC/C(C)=C/CO/N=C1/C[C@@H](O)[C@@H](O)[C@@H]2[C@H]3C(=O)N(c4ccc(F)cc4F)C(=O)[C@@H]3CC[C@H]12	6.74% [at 11.4 µM]	–
Cc1nn(CC(=O)NCCN2CCOCC2)c(C)c1[N+](=O)[O-]	–	inactive
Cc1ccc(N(C(=O)C(F)(F)F)C(C(=O)NC2CCCCC2)c2cccs2)cc1C (stereo not given)	–	inactive
O=C(c1ccco1)N1CCC2(CC1)CN(C(c1ccccc1)c1ccccc1)C2	–	1.26 µM (active)
Cc1cccc(C(=O)N2CCN(c3ccc([N+](=O)[O-])c(NCc4ccco4)c3)CC2)c1	–	inactive
COc1ccc(/C=C2\OC(=O)c3c(OC)cccc32)cc1OC	–	inactive
COc1ccc(NC(=O)N2CC3(CCN(C(=O)c4cnccn4)CC3)C2)cc1	–	inactive
CN(Cc1ccco1)c1ccnc(-c2cccnc2)n1	–	7.94 µM (active)
CCc1ccc(N(C(=O)c2snc(C(N)=O)c2N)C(C(=O)NCCC(C)C)c2c[nH]c3ccccc23)cc1 (stereo not given)	–	inactive
CCOC(=O)N/N=C(/C)c1ccc([N+](=O)[O-])o1	–	inactive
CC(=O)c1c(C)nc(-c2ccccc2)n1O	–	inactive
CN1CCN(c2cc(-c3ccc(N(C)C)cc3)ncn2)CC1	–	inactive
CCCCCCCCC(=O)N/N=C/c1ccccn1	–	inactive
Cc1cc([N+](=O)[O-])ccc1NCc1ccccc1	–	15.8 µM (active)
COc1cc(S(C)=O)ccc1-c1nc2ncccc2[nH]1 (stereo not given)	-1.83% [at 25.6 µM]	–
O=C(CC(c1ccccc1)c1ccccc1)Nc1ccc2c(c1)OCCO2	–	0.251 µM (active)

Structure (SMILES)	activity, negative = inhibition	AC50
CCC(=O)Nc1ccc(/C(C)=N\NS(=O)(=O)c2ccc(C)cc2)cc1	–	inactive
COc1ccc(CCN2C(=O)C(Oc3ccccc3C)C2c2ccc3c(c2)OCO3)cc1OC (stereo not given)	–	14.1 µM (active)
Cc1ccc(-n2[nH]c(=O)c3cccnc32)cc1	–	inactive
COc1cccc(-c2nccc(-n3ccnc3)n2)c1	–	7.94 µM (active)
CCCCOC(=S)NC(=O)c1sc2ccccc2c1Cl	–	inactive
COc1cccc(-c2cc(N(C)Cc3ccco3)ncn2)c1	–	15.8 µM (active)
CN(C)C(=O)c1ccc(-c2cc(N(C)Cc3ccco3)ncn2)cc1	–	inactive
CCOC(=O)C1=C(c2ccccc2)OC(N)=C(C#N)C1c1ccc(Cl)s1 (stereo not given)	–	inactive
NC(=S)c1ccc[n+]([C@@H]2O[C@@H](COP(=O)([O-])OP(=O)(O)OC[C@@H]3O[C@@H](n4cnc5c(N)ncnc54)[C@@H](OP(=O)(O)O)[C@H]3O)[C@@H](O)[C@H]2O)c1	–	inactive
O=C(O)c1nn(-c2ccccc2)ccc1=O	–	inactive
CC(C)(C)C(=O)NC(c1ccc(Cl)cc1)[C@]1(C)C[C@H]1C1CCCCC1 (stereo not given in full)	–	inactive
Cn1cccc1CC(=O)N/N=C\c1cccs1	–	inactive
COc1ccc(CSc2nnnn2C)cc1[N+](=O)[O-]	–	inactive
COc1cccc(Nc2ncc3nc(-c4cccs4)c(=O)n(Cc4cccs4)c3n2)c1	–	inactive
CCOc1ccc(-n2ccnc2SCC(=O)Nc2nnc(C)s2)cc1	–	inactive
CCc1nnc(NC(=O)CSc2nc(C3CCCCC3)nc3ccccc23)s1	–	inactive
CCN(CCO)Cc1csc2cccc(Br)c12	–	15.8 µM (active)
C[C@@H](c1ccccc1)N1C(=O)[C@@H]2[C@H]3C(=CC[C@H]2C1=O)C(=O)[C@H]1O[C@H]1[C@H]3O	5.61% [at 11.4 µM]	–
CCC(=O)Nc1c2c(nc3c1CCC3)CCCC2	–	inactive
CCOc1ccc(-c2c[n+](=O)c3c(n2[O-])CCCC3)c(OCC)c1	–	inactive
O=C(c1cccc(F)c1)N1CCC2(CC1)CN(c1ccncc1)C2	–	inactive
